We go through 18 compounds from PubChem BioAssay (EPA / NIEHS).

Broadly, the AC50 is the midpoint of the concentration-response curve, whichever way the signal moves.

Several values for one entry are separate records, joined by “and”; a condition that tells them apart may be missing. Equal entries are not always repeated. Inconclusive results are not listed. Activity calls are given as the source filed them. How the source made its calls, unless noted: active means hit-call score of the fitted dose curve at least 0.9, where 1 is the maximum; inconclusive means response in the unintended direction; inactive means score below 0.9.

The nature of assay [1]: TOX21_p53_BLA_p2_viability: Viability Assessment in the Tox21 HCT-116 p53 Agonism Beta-lactamase Assay, Phase 2 (AID 2283591).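 Further: compound exposure lasted 16 h at 37 °C; actives lower the ATP signal meaning cytotoxicity.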 Summed up:
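Cytotoxicity readout: CellTiter-Glo ATP luminescence, 30 min at room temperature, after the beta-lactamase read. Cells were HCT116 exposed 16 h at 37C to compounds pin-transferred at 217-fold dilution from DMSO stocks.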

Assay [2] concerns the target Cellular tumor antigen p53 (Homo sapiens) (UniProt P04637). The assay can be described thus: TOX21_p53_BLA_p2_ratio: Tox21 HCT-116 p53 Agonism Beta-lactamase Assay, Ratio, Phase 2 (AID 2283592). Summed up: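 Cleaved-to-uncleaved substrate ratio (460 vs 530 nm) measured in HCT116 cells with an inducible beta-lactamase reporter linked to p53 activity. Compounds incubated 16 h at 37C before 2 h room-temperature CCF4-AM loading.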

Assay [3] is described as follows: TOX21_p53_BLA_p4_viability: Viability Assessment in the Tox21 HCT-116 p53 Agonism Beta-lactamase Assay, Phase 4 (AID 2283597).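 Further: hits lower the luminescence signal meaning cytotoxicity.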 Summed up: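 Viability is taken as cellular ATP: after 16 h compound exposure of HCT116 cells and a 2 h room-temperature CCF4-AM substrate step, CellTiter-Glo reagent is added and luminescence is measured 30 min later.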
Assay [4] concerns the target Cellular tumor antigen p53 (Homo sapiens) (UniProt P04637). The assay can be described thus: TOX21_p53_BLA_p5_ratio: Tox21 HCT-116 p53 Agonism Beta-lactamase Assay, Ratio, Phase 5 (AID 2283599). Summed up:
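Beta-lactamase reporter ratio (blue 460 nm over green 530 nm, 405 nm excitation) after 2 h CCF4-AM loading, in HCT-116 cells exposed 16 h at 37 C to compounds pinned at 217-fold dilution. Increases relative to DMSO baseline scored.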

For assay [5] the target is unchanged. Put plainly: TOX21_p53_BLA_p4_ratio: Tox21 HCT-116 p53 Agonism Beta-lactamase Assay, Ratio, Phase 4 (AID 2283601). Summed up:
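Signal is the blue/green (460nm/530nm) ratio of cleaved versus uncleaved CCF4-AM substrate, read after 2 h substrate loading. Cells were HCT116 carrying the p53-responsive beta-lactamase reporter, dosed 16 h at 37C, 5% CO2; CellTiter-Glo measured in parallel.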

A short description of assay [6]: TOX21_p53_BLA_p3_viability: Viability Assessment in the Tox21 HCT-116 p53 Agonism Beta-lactamase Assay, Phase 3 (AID 2283593).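 Further: cells exposed to compound for 16 h before reading.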 Summed up:
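Cellular ATP was quantified by CellTiter-Glo luminescence, read after 30 min at room temperature. Beforehand, HCT116 cells (4000/well) received compound 5 h post-seeding, 217-fold diluted from DMSO, then incubated 16 h at 37C.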

Assay [7] in a line: TOX21_p53_BLA_p5_viability: Viability Assessment in the Tox21 HCT-116 p53 Agonism Beta-lactamase Assay, Phase 5 (AID 2283600). Summed up: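 Viability is taken from cellular ATP content, measured by luciferase luminescence in the same wells after the beta-lactamase ratio read. Cells are seeded at 4000 per well and exposed to DMSO-dissolved compounds, diluted 217-fold, for 16 h.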

In assay [8] the target is Cellular tumor antigen p53 (Homo sapiens) (UniProt P04637). Put plainly: TOX21_p53_BLA_p3_ratio: Tox21 HCT-116 p53 Agonism Beta-lactamase Assay, Ratio, Phase 3 (AID 2283596). Summed up:
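Cells were seeded at 4000/well, rested 5 h at 37C, then dosed with DMSO compound solutions (217-fold dilution) for 16 h. CCF4-AM substrate was loaded for 2 h at room temperature, and the 460/530 nm emission ratio was fitted for gain of signal versus DMSO.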

The nature of assay [9]: CCTE_Harrill_HTTr_Viability_MCF7: CCTE's 6-hour Cell Viability Assessment for the High-Throughput Transcriptomics (HTTr) Platform, in MCF-7 cells cultured in DMEM + 10% fetal bovine serum, Harrill Lab (AID 2284010; active means hit-call score of the fitted dose curve at least 0.9, where 1 is the maximum; inactive means score below 0.9). Summed up:
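PI exclusion, high-content imaging; 8-pt dilution series, 6 h exposure; bidirectional fit vs DMSO (neg. ctrl/baseline); gain of signal = loss of membrane integrity.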

The nature of assay [10]: CCTE_Harrill_HTTr_Apoptosis_MCF7: CCTE's 6-hour Apoptosis Assessment for the High-Throughput Transcriptomics (HTTr) Platform, in MCF-7 cells cultured in DMEM + 10% fetal bovine serum, Harrill Lab (AID 2284011; active means hit-call score of the fitted dose curve at least 0.9, where 1 is the maximum; inactive means score below 0.9). Summed up:
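Cells are dosed with test chemicals at eight concentrations and imaged 6 hours later for caspase-3/7 activity using a green fluorogenic detection reagent. Activity is fitted in both directions against DMSO controls.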

Sequence of Cellular tumor antigen p53 (Homo sapiens) (P04637 whole entry, looked up): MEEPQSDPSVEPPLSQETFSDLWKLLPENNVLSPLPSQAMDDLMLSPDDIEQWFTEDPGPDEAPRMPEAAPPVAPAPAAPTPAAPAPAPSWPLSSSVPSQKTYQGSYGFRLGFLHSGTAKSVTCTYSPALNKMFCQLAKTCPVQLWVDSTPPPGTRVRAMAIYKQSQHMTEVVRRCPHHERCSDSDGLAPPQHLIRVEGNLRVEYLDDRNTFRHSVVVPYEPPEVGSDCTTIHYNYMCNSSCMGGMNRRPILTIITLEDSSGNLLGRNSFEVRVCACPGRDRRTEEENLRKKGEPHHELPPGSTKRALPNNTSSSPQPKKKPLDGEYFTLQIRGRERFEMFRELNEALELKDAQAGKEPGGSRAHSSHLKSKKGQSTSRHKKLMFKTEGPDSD

Regarding `CCc1cc(OC)c(C[C@@H](C)N)cc1OC`, the compound was classed as inactive in assay [1], in assay [2], in assay [3], in assay [4] and in assay [5].
Take `C=C1CC[C@@]2(O)[C@H]3Cc4ccc(O)c5c4[C@@]2(CCN3CC2CC2)[C@H]1O5`: the compound was classed as inactive in assay [1] and in [6].
For `CCC(C(N)=O)N1CCCC1=O` (stereo not given), the result in assay [1], in assay [2], in assay [4], in assay [7] and in [5] was inactive.
Turning to `CCC(=O)OC1(c2ccccc2)CCN(C)CC1`, the result in assay [1], in assay [2], in assay [4] and in assay [7] was inactive.
With `c1ccc2c(c1)Sc1ccccc1N2CC1CN2CCC1CC2` (stereo not given), the outcome in assay [1], in [6] and in [8] was inactive. Also, the AC50 in assay [3] is 29.1 µM (active).
In the case of `CCSC(=O)Cl`, the call in assay [1], in [2], in assay [3], in assay [4], in [7] and in assay [5] was inactive.
`Clc1ccc(C2(Cn3cncn3)OCCO2)c(Cl)c1`: the result in [1], in assay [2], in assay [4], in [7] and in assay [5] was inactive.
For `O=S1(=O)OCCO1`, the result in assay [1], in assay [2], in assay [3], in [4], in [7] and in assay [5] was inactive.
Consider `NCCCNCCCN`, for which the compound was classed as inactive in [1], in assay [2], in [3], in [4], in [7] and in assay [5].
Turning to `C[C@@H]1[C@@H]2Cc3ccc(O)cc3[C@@]1(C)CCN2CC1CC1`, the compound was classed as inactive in [1], in [2], in [7] and in [5].
Take `CN(C)S(=O)(=O)N(SC(F)(Cl)Cl)c1ccccc1`: the AC50 in assay [1] was 87.1 µM (active); in assay [3] it was 86.8 µM (active); in [4], 32.3 µM (active); in assay [7] it was 86.8 µM (active). The compound was classed as inactive in assay [6] and in assay [8].
Take `OCCSSCCO`: the outcome in assay [1], in assay [2], in [4], in [5], in [9] and in assay [10] was inactive.
As to `O=[N+]([O-])c1ccc(CBr)cc1`, the call in [1], in assay [6] and in [3] was inactive. Besides, in [8], the AC50 is 94.3 µM (active).
In the case of `CC(Cl)Cl`, the compound was classed as inactive in assay [1], in [2] and in assay [5].
On to `Cc1nnc2n1-c1sc(CCC(=O)N3CCOCC3)cc1C(c1ccccc1Cl)=NC2`, for which the result in assay [1], in [6], in assay [8], in [3], in [4] and in assay [7] was inactive.
Regarding `CC[n+]1c(-c2ccccc2)c2cc(N)ccc2c2ccc(N)cc21`, the result in assay [1] and in assay [3] was inactive. In addition, the AC50 is 1.43 µM (active) and 9.38 µM (active) and 2.95 µM (active) in assay [2]; 2.77 µM (active) and 8.85 µM (active) and 4.7 µM (active) in assay [4]; 1.93 µM (active) and 9.2 µM (active) and 3.86 µM (active) in [5].
On to `CC(C)C[C@H]1C(=O)N2CCC[C@H]2[C@]2(O)O[C@](NC(=O)[C@@H]3C[C@@H]4c5cccc6[nH]cc(c56)C[C@H]4N(C)C3)(C(C)C)C(=O)N12`, for which the compound was called inactive in [1], in assay [6], in [8], in [3], in assay [4] and in assay [7]. Also, in [5], the result was inactive.
In the case of `CCOC(=O)N(C)C(=O)CSP(=S)(OCC)OCC`, the result in assay [1], in assay [2], in assay [3], in [4], in assay [7] and in [5] was inactive.
